The results in this text go back to PubChem BioAssay AID652010 (The Scripps Research Institute Molecular Screening Center, 2013).

In all, about 370,000 compounds went through this assay and about 4,100 (1.1%) were called active. This excerpt belongs to a sample that is enriched for actives. Values without a mark were called inactive.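 The calls were made as follows: active = inhibition above the mean over all tested compounds plus 3 SD (cut at about 3.6% in these data); inactive = the rest.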

The test can be described thus: DAX1 (NR0B1) inhibitors on StAR promoter, primary screen, cell-based, luminescence, SF-1 (NR5A1), full-length DAX-1 (AID 652010).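 Also: 0% = DAX-1 cells with DMSO and 100% = cells lacking DAX-1 with DMSO; higher inhibition means more luminescence from relief of DAX-1 repression.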 To be noted: HEK293T StAR-luciferase reporter, SF-1/DAX-1 repression relief; at 6.8 µM; active compounds read high. On the technique in general: Reporter assays use an easily measured gene product as a stand-in for the process of interest.
Usually inhibition stands for the drop in the measured response relative to a control, in per cent. As for `CCCNC(=O)C1CC(=O)N(c2ccc(OCC(=O)Nc3cccc(C)c3C)cc2)C1` (stereo not given), the inhibition is 0.23%.

As for `S=C(Nc1ccc(Cl)cc1Cl)N1CCCC1`, the inhibition was 2.27%.

`O=C(OC12CCCN(C1)/C(=C/c1cccnc1)C2)C1CCCC1` (stereo not given): the inhibition is -1.73%.

With `COC(=O)C1=C(C(=O)OC)C2C=C(C(C)C)C1C(=O)C2(C)O` (stereo not given), the inhibition is 2.32%.

For `COC(=O)C(C(=O)OC)c1ccccc1NS(=O)(=O)c1cccc2ccccc12`, the inhibition is 0.06%.

On to `Cc1ccc(CN2CCCCC(NC(=O)C3CCCCC3)C2=O)cc1` (stereo not given), for which the inhibition was -1.69%.

With `O=C(O)CC(Cc1ccccc1)C(=O)Nc1ccc([N+](=O)[O-])cc1` (stereo not given), the inhibition was -0.05%.

Regarding `Cc1ccc(C(=O)Nc2nnc(C3=COCCO3)o2)cc1C`, the inhibition is 1.49%.

In the case of `Nn1c(SCC(=O)N2c3ccccc3Sc3ccccc32)nnc1-c1n[nH]c2c1CCC2`, the inhibition was -0.89%.

As for `Cc1cc(Br)cn2c(Cc3ccccc3C(F)(F)F)c(-c3ccc(Cl)cc3)nc12`, the inhibition was -1.19%.

For `S=C(c1ccc(-c2ccccc2)o1)N1CCCCC1`, the inhibition is 5.8% (active).

Regarding `C=CCn1c(C)cc(C(=O)CN2C(=O)c3ccccc3C2=O)c1C`, the inhibition was 3.9% (active).

For the compound `Cc1nn(-c2ccc([N+](=O)[O-])cc2)c(N)c1-c1ccccc1`, the inhibition is 4.84% (active).

With `O=C(CSc1nnc(-c2ccccn2)n1-c1ccc(Cl)cc1)Nc1ccccc1-c1ccccc1`, the inhibition was -0.72%.

In the case of `O=C(Nc1cccc(F)c1)NC1CCCCCCC1`, the inhibition is 4.46% (active).

Consider `COc1ccc(C2=CN(Cc3ccccc3)C(c3ccc(OC)cc3)CC2=O)cc1` (stereo not given), for which the inhibition is -1.09%.

As for `Cc1cccc(NC(=O)C[C@H]2CC[C@H]3[C@@H](COc4ccc(NC(=O)Nc5ccccc5)cc4C(=O)N3C)O2)c1`, the inhibition is 0%.

As to `C=CCN1C(C(=O)OC)CN(Cc2cn(Cc3ccccc3)nn2)CCS1(=O)=O` (stereo not given), the inhibition was -0.18%.

Consider `O=C(NCc1ccco1)c1nn2cccnc2c1Cl`, for which the inhibition was 0.65%.

With `N#CCC[C@H]1CC[C@]2(CCCN(Cc3ccc(Cl)cc3)C2)O1`, the inhibition is 0.06%.

As to `CC[C@]12c3[nH]c4cc(CCC(=O)N(C)C)ccc4c3CCN1C(=O)[C@@H](CC(=O)NCCCn1ccnc1)C[C@@H]2C(=O)N1CCN(C(=O)C2CC2)CC1`, the inhibition is -0.23%.

Turning to `Cc1cc(C)cc(N(CCC#N)C(=O)CN2C(=O)NC3(CCCC3)C2=O)c1`, the inhibition was -0.09%.

Take `Cc1cc(OCc2cc(C(=O)NCc3cc(C(C)C)no3)no2)cc(C)c1Cl`: the inhibition was 7.8% (active).

As to `Fc1ccccc1/C=N/Nc1cc(N2CCCCC2)ncn1`, the inhibition is 3.71% (active).

As for `O=S1(=O)c2c(cccc2N2CC[C@H](O)C2)O[C@@H]2CCN1C2`, the inhibition is -0.61%.

Consider `CCOC(=O)C(=O)N(Cc1ccccc1)c1ccccc1C(=O)Nc1cc(OC)ccc1OC`, for which the inhibition is -0.54%.

`CC(=O)c1ccc(NC(=O)c2sc3nc4n(c(=O)c3c2C)CCCCC4)cc1`: the inhibition is 4% (active).

As for `CCN(CC)CCN(C(=O)c1ccc(N2C(=O)CCC2=O)cc1)c1nc2cc3c(cc2s1)OCO3`, the inhibition was 1.06%.

As for `CCC(CO)Nc1cccc2c1S(=O)(=O)N(Cc1cn(Cc3ccccc3C(F)(F)F)nn1)Cc1ccccc1O2` (stereo not given), the inhibition is 0.53%.

Regarding `CCCCNC(=O)C[C@@H]1C(=O)N(CCc2ccc(Cl)cc2)C2=CCCC[C@]21C(=O)OCC`, the inhibition is -1.99%.

Regarding `CCOc1cc(C(=S)N2CCOCC2)ccc1OS(=O)(=O)c1ccc(Br)cc1`, the inhibition is 0.06%.

Consider `O=C(Nc1ccccc1)c1ccc2c(c1)OCCCO2`, for which the inhibition is 14.7% (active).

In the case of `O=C(O)c1ccccc1-c1ccccc1C(=O)Nc1ccccc1Br`, the inhibition is 2.05%.

As for `CCOc1ccc(N2CC(C(=O)NCc3ccccn3)CC2=O)cc1` (stereo not given), the inhibition was -0.17%.

In the case of `COc1ccc(-c2cn3ccsc3n2)cc1`, the inhibition is 4.57% (active).

`COP(=O)(O)CNC(=O)OCc1ccccc1`: the inhibition is -0.36%.

Take `COc1ccc(NC(=O)CSCc2ccc([N+](=O)[O-])cc2)cc1OC`: the inhibition is 0.2%.

As to `COc1ccc(-c2csc3nc(-c4ccccc4F)oc(=O)c23)cc1OC`, the inhibition is -0.99%.

For `Cc1ccc(Cn2cc(CN3[C@@H](CC(C)C)COc4ccc(Cl)cc4S3(=O)=O)nn2)cc1`, the inhibition is 0.88%.

On to `O=C(Nc1ncccc1O)c1ccc(C(=O)c2ccccc2)cc1`, for which the inhibition is 69.9% (active).

Regarding `O=C(NCCc1ccc(F)cc1)c1ccc(S(=O)(=O)N2CCCCC2)cc1`, the inhibition was -1.79%.

As to `Clc1ccc(C(Cn2ccnc2)OCc2ccsc2Cl)c(Cl)c1` (stereo not given), the inhibition is -1.62%.

Consider `CCOc1ccc2nc(C(=O)N3CCCC(C)C3)sc2c1` (stereo not given), for which the inhibition was 4.1% (active).

For the compound `COC(=O)[C@]12C[C@H](CC(=O)N3CCOCC3)C(=O)N(Cc3ccc(Cl)cc3Cl)C1=C[C@H](COCc1ccccc1)O[C@@H]2C`, the inhibition was -0.57%.

As for `COc1ccc(N/N=C2/CCCCC2=O)cc1`, the inhibition was 4.31% (active).

With `CCOC(=O)c1cccc(NC(=O)CN(C)S(=O)(=O)c2ccc(-c3cocn3)s2)c1`, the inhibition was -0.38%.

On to `Cc1ccc(NC(=O)N2c3ccccc3SC2c2ccco2)c(C)c1` (stereo not given), for which the inhibition is -1.05%.

For `O=C(NCC1(N2CCCCC2)CCCCC1)c1cccc(S(=O)(=O)Nc2ccccc2Cl)c1`, the inhibition is 3.28%.

In the case of `CC(=O)c1ccc(S(=O)(=O)NCC2CCN(C(=O)C(=O)c3cccs3)CC2)cc1`, the inhibition was -0.63%.

As to `Clc1ccccc1-c1cc(COc2ccc3ccccc3c2)no1`, the inhibition is 0.4%.

Turning to `COc1ccc(CCC(=O)OCC(=O)Nc2ccc(C)c(S(=O)(=O)N(C)C)c2)cc1`, the inhibition is 1.11%.

For `CCOc1ccc(-n2c(SCC(=O)Nc3cc(C)c(NC(=O)c4ccccc4)cc3OC)nnc2-c2cccc(Cl)c2)cc1`, the inhibition is -2.96%.

On to `COc1ccc(C#CCNCc2ccc(OC)cc2OC)cc1`, for which the inhibition is -1.39%.

On to `COC(=O)c1ccc(NC(=S)NN2CCOCC2)cc1`, for which the inhibition was 1.02%.

For the compound `CCC(c1ccc(NC(=O)OC(C)(C)C)cc1)c1cc(OC)cc(OC)c1` (stereo not given), the inhibition was -0.05%.

As for `O=C(CN1C(=O)c2ccccc2S1(=O)=O)N1CCc2ccccc21`, the inhibition is -2.91%.

For the compound `CCOc1cc(/C=N/O)ccc1OCc1ccccc1F`, the inhibition is 0.47%.

As to `CC1CC(C)CN(CCCNC(=O)c2csc3c2CCCCC3)C1` (stereo not given), the inhibition was 0.43%.

For the compound `CCOC(=O)c1c(S(=O)(=O)Nc2cccc(Cl)c2)c(C)n(C)c1C`, the inhibition was 1.63%.

With `COC(=O)C[C@H]1CC[C@H]2[C@H](COc3ccc(NC(=O)C4CC4)cc3C(=O)N2C)O1`, the inhibition is 1.68%.

Turning to `Nc1ccc2nn(-c3ccc(Cl)cc3)nc2c1`, the inhibition is 4.89% (active).

With `COc1cccc(/C=C2\CC3(OC(C)=O)CCCN2C3)c1` (stereo not given), the inhibition is 1.86%.

With `Cn1c(SCC(=O)NC2CCCCC2)nnc1-c1cc2ccccc2o1`, the inhibition was -0.14%.

With `COC(=O)[C@]12C[C@H](CC(=O)NCc3cccs3)C(=O)N(CCc3ccc(OC)c(OC)c3)C1=C[C@H](C(C)C)O[C@@H]2C1CC1`, the inhibition is 0.43%.

Take `Cc1ccc(S(=O)(=O)N2C[C@H]3n4c(=O)ccc(=O)n4C[C@H](OC(=O)NC4CCCC4)[C@@]3(O)C2)cc1`: the inhibition was -0.77%.

`CCOC(=O)c1c(S(=O)(=O)NCC(=O)Nc2ccc(C)cc2)c(C)n(C)c1C`: the inhibition is -0.57%.

Turning to `COCc1cc(N2CCN(C(=O)OC(C)(C)C)C[C@@H]2C)ccc1N1CCN(Cc2ccccc2)[C@H](C)C1`, the inhibition was -0.7%.

On to `Cn1nc(-c2ccccc2)c(CSc2cccc(Cl)c2)c1Cl`, for which the inhibition was -0.99%.

For the compound `Cc1ccc2nc(-c3cccnc3)c(NC3CCCC3)n2c1`, the inhibition is -0.53%.

On to `CCOc1ccc(NC(=O)N(CCC(C)C)C(C)c2ccco2)cc1` (stereo not given), for which the inhibition was -0.03%.

Turning to `CC(C)C(C)NC(=O)COc1ncnc2ccccc12` (stereo not given), the inhibition was -0.45%.

Consider `O=C1CSC2=NCN(c3ccccc3)CN12`, for which the inhibition was -0.05%.

As for `Cc1cc(NS(=O)(=O)c2ccc(NC(=O)CSc3nnc(-c4ccc(C(C)(C)C)cc4)n3Cc3ccco3)cc2)nc(C)n1`, the inhibition is 0.36%.

As for `N/C(=N\OC(=O)CCC1CCCCC1)c1ccccn1`, the inhibition was 4.25% (active).

With `CN1C(=O)/C(=C/C=C2\SCCN2C)OC1=S`, the inhibition is 3.87% (active).

Regarding `CC(=O)NC(c1cccc(F)c1)c1nc(-c2cccc(F)c2)cs1` (stereo not given), the inhibition is -0.34%.

In the case of `CCNC(=O)c1sccc1-n1cccc1`, the inhibition is -0.31%.

As to `O=C(Nc1cccc([N+](=O)[O-])c1)N1CCc2ccccc2C1`, the inhibition was 4.21% (active).

With `CCCOc1ccc(-c2c(C(=O)N/N=C/c3ccco3)nnn2-c2nonc2N)cc1`, the inhibition is -0.59%.

In the case of `O=C(CCCCCN1C(=O)C2C3C=CC(C3)C2C1=O)Nc1ccccn1` (stereo not given), the inhibition was -0.18%.

For `COc1ccc(/C=C/c2c(-c3cccc(C)c3)oc3ccc(-c4ccc5c(c4)OCO5)cc23)cc1`, the inhibition was -0.02%.

As to `CC(CCN1CCC(C(O)(c2ccccc2)c2ccccc2)CC1)Oc1ccc(C(F)(F)F)cc1` (stereo not given), the inhibition is -0.91%.

`Cc1ccc2nc(-c3ccccc3)c(CC3CCCCC3)n2c1`: the inhibition was 3.67% (active).

With `Cc1cccc(OC(C)C(=O)N2CCc3ccccc3C2)c1` (stereo not given), the inhibition was -0.08%.

For `COc1ccc(CNS(=O)(=O)c2cc(Br)ccc2Br)cc1`, the inhibition was -0.4%.

On to `CC(=O)Nc1nc2ncccn2c1-c1ccc(C(F)(F)F)cc1`, for which the inhibition is -0.41%.

For the compound `COC(=O)C12C=C3CC(c4ccccc4)=C3C(=O)N1Cc1[nH]c3ccccc3c1C2` (stereo not given), the inhibition was 0.17%.

Take `O=C(CCS(=O)(=O)c1ccccc1)Nc1ccc(Cl)c(Cl)c1`: the inhibition is -0.2%.

With `O=C(CCc1ccccc1)Nc1ccc(NC(=O)C2CCCCC2)nc1`, the inhibition was -0.14%.

Take `Cc1cc(OCCCC(=O)NCCN2C(=O)S/C(=C\c3cccnc3)C2=O)ccc1Cl`: the inhibition was -0.22%.
